Values joined by “and” are separate entries in the source; they are usually repeats but may differ in a detail not shown here. Equal values may be shown once. Where a structure was tested more than once in an assay, its records may differ in their call. Active and inactive are the calls of the source. How the source made its calls: active means hit-call score of the fitted dose curve at least 0.9, where 1 is the maximum; inactive means score below 0.9.
Read-out: Macrophage colony-stimulating factor (MCSF), CSF1 (gene 1435)
Assay: BSK_LPS_MCSF: BioMAP Diversity Plus: LPS Assay for Macrophage colony-stimulating factor (MCSF) Biomarker Activity (AID 2283083)
Conditions: primary human HUVEC with PBMC; actives raise or lower the signal
Summary of the method: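 Bidirectional fit versus DMSO of ELISA-measured M-CSF in co-cultured human umbilical vein endothelial cells and PBMC, sampled 24 h after dosing.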

| Compound | AC50 | outcome |
| --- | --- | --- |
| O=C(O)C(F)(F)C(F)(F)C(F)(F)C(F)(F)F | 8.3 µM (active) | inactive |
| OCC(F)(F)C(F)(F)C(F)(F)C(F)(F)C(F)(F)C(F)(F)F | – | inactive |
| C=C(C)C(=O)OCCC(F)(F)C(F)(F)C(F)(F)C(F)(F)C(F)(C(F)(F)F)C(F)(F)F | – | inactive |
| O=P(O)(O)OCCC(F)(F)C(F)(F)C(F)(F)C(F)(F)C(F)(F)C(F)(F)F | – | inactive |
| O=S(=O)(OCC(F)F)C(F)(F)F | – | inactive |
| O=C(CC(=O)C(F)(F)C(F)(F)F)C(F)(F)F | – | inactive |
| C=CC(=O)OCC(F)(F)C(F)(F)C(F)(F)C(F)(F)COC(=O)C=C | 21.4 µM (active) and 21.3 µM (active) | – |
| CCCCCCCCC(F)(F)C(F)(F)C(F)(F)C(F)(F)C(F)(F)C(F)(F)F | – | inactive |
| N=C(N)C(F)(F)C(F)(F)C(F)(F)C(F)(F)C(F)(F)C(F)(F)C(F)(F)F | 47 µM (active) | inactive |
| O=C(O)C(F)(F)C(F)(F)F | – | inactive |
| FC(F)(I)C(F)(F)C(F)(F)C(F)(F)I | – | inactive |
| FC(F)(F)C(F)(F)C(F)(F)C(F)(F)C(F)(F)C(F)(F)C(F)(F)C(F)(F)F | – | inactive |
| FC(F)(F)C(F)(F)C(F)(F)N(C(F)(F)C(F)(F)C(F)(F)F)C(F)(F)C(F)(F)C(F)(F)F | – | inactive |
| FC(F)(F)C(F)(F)CNCC(F)(F)C(F)(F)F | 6.78 µM (active) | inactive |
| FC(F)(F)C(F)(F)C(F)(F)C(F)(F)C(F)(F)C(F)(F)CCS | – | inactive |
| O=C(O)C(F)(F)C(F)(F)C(F)(F)F | – | inactive |
| O=C(O)C(F)(F)C(F)(F)C(F)(F)C(F)(F)C(F)(F)C(F)(F)C(F)(F)C(F)(F)Cl | 19.4 µM (active) | inactive |

— PubChem BioAssay (EPA / NIEHS)
